Hits are enriched below; roughly 7.7% of the tested compounds scored in any of these assays.
FMDV inh – foot and mouth disease virus antiviral activity; FMDV antiviral cell-based qHTS; Potency, µM (highest dose often 57.9 µM), inactives show top-dose activity change, negative = inhibition, actives largely listed as inhibitors; hit rate 1.2% among 410,000; AID 1159524; calls by dose curve; tested in HEK293T cells; further: read-out not given here; potency means the concentration at half of the fitted maximal effect; nearly all actives have a fitted effect of over 45% in size
HCMV antiviral – human cytomegalovirus inhibition. HFF cells, HCMV-luciferase reporter, 72 h; stronger effect = lower value. activity change, negative = inhibition, % at 57.5 µM. hit rate 4.5% among 410,000. AID 1259415; in the data active means activity change below about -60%; inconclusive means no clear call, values can overlap the other calls; inactive means above about -39%
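Luciferase read-out from HCMV-luciferase-infected HFFs (MOI 1 PFU/cell) 72 h post infection at 37C; compounds added after 16 h cell attachment; activity normalized between buffer-only basal and Salinomycin (10uM) inhibitor controls.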
Giardia FBPA inh – blocks Giardia fructose-bisphosphate aldolase activity; AID 2451; hit rate 0.71% among 290,000; A8B2U2; purified Giardia FBPA; Potency, µM (doses to about 59.6 µM), for the others: at the top dose activity, negative = inhibition, actives largely listed as inhibitors; further: potency means the concentration at half of the fitted maximal effect; nearly all actives have a fitted effect of over 55% in size
Target sequence (A8B2U2 whole entry, looked up): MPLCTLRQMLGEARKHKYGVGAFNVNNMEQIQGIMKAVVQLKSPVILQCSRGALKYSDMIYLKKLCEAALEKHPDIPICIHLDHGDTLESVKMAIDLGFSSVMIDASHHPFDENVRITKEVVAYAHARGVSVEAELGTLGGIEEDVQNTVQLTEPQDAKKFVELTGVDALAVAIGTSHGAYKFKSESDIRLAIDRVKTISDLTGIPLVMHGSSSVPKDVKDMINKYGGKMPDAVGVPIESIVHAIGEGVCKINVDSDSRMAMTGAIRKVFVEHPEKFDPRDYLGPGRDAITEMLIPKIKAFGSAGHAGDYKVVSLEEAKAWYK
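40 nM FBPA preincubated 10 min at RT with compound (up to 57.5 uM final), then substrate plus GAPDH/TPI/NAD/arsenate coupling and diaphorase/resazurin added. Fluorescence read after 20 min at RT, 525/598 nm.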
RE007 growth inh – less growth of the S. pombe RE007 Vpr strain; S. pombe RE007 Vpr strain, BacTiter-Glo ATP luminescence, 24 h; Potency, µM (top dose mostly 92.2 µM), without a hit: at the top dose activity change, negative = less growth, hits mostly inhibitors; hit rate 0.21% among 360,000; AID 651644; active means well fitted falling curve with a large enough effect; inconclusive means small, poorly fitted or top-dose-only effect; inactive means no such curve, though single readings can be large or run the other way; further: potency means the concentration at half of the fitted maximal effect; nearly all actives have a fitted effect of over 50% in size
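Fission yeast RE007 carrying one integrated HIV-1 vpr copy, seeded at OD 0.01 in PMG+AL medium with 23 nL pinned compound. Grown 24 h at 30 degrees; viability read by BacTiter-Glo luminescence after 5 min.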
Sm TGR block – blocks Schistosoma mansoni thioredoxin glutathione reductase; purified TGR, DTNB reduction, TNB absorbance 405 nm; Potency, µM (series often up to 114 µM), for the others: top-dose activity change, negative = inhibition, hits mostly inhibitors; hit rate 3% among 360,000; AID 485364; further: potency means the concentration at half of the fitted maximal effect; nearly all actives have a fitted effect of over 60% in size
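First, TGR (20 nM dispensed) and NADPH were mixed with compound. Second, a 15 min room-temperature incubation followed. Third, further NADPH and then DTNB were added to start the reaction. Finally, TNB absorbance was monitored kinetically.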
TbPYK inhibitor – inhibitors of Trypanosoma brucei pyruvate kinase | Q57TT1 | TbPYK enzyme, Kinase-Glo Plus ATP luminescence, 45 min | Potency, µM (highest dose often 76.8 µM), without a hit: top-dose activity, negative = inhibition, most hits filed as inhibitors | hit rate 0.12% among 410,000; further: potency means the concentration at half of the fitted maximal effect; nearly all actives have a fitted effect of over 50% in size
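T. brucei PYK with substrate was exposed to pin-transferred compounds across a concentration series, then started with 130 uM ADP (final). After 45 min at room temperature, Kinase-Glo Plus luminescence was read, normalized and curve-fitted.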
An asterisk follows results filed as active; ? = inconclusive; · = no result given; + = active, no number; [ ] = dose if it differs, or a comment. Unless noted, the call rests on the fitted dose curve; in most records, active means well fitted curve in the direction sought with a large enough effect; inconclusive means small, poorly fitted or top-dose-only effect, or another doubt; inactive means no such curve, though single readings can be large; an effect the other way counts as inactive or inconclusive. On the % scale 0 is the no-effect control and ±100 the full control effect.

SMILES | FMDV inh | HCMV antiviral | Giardia FBPA inh | RE007 growth inh | Sm TGR block | TbPYK inhibitor
O[C@H]1CN(CC2CCCCC2)[C@@H](c2ccc(Cl)cc2)C[C@@H]1n1cc(C2CC2)nn1 | ? | -71* | · | -22% | · | -14%
CCOc1ncccc1C(=O)NCCc1c[nH]c2ccccc12 | 3% | -66* | · | -3% | 8% | -1%
COc1cc(NC(=O)c2c(C)nn(-c3ccc(F)cc3)c2-n2cccc2)cc(OC)c1 | -28% | 3 | · | · | 4% | -4%
Cc1cccc(NC(=O)C(=O)NNC(=O)c2ccc(C(C)(C)C)cc2)c1 | 3% | -18 | ? | ? | 8% | 1%
COCCn1c(C)cc(O)c(C(c2ccc(F)cc2)N2CCN(c3ccccc3)CC2)c1=O (stereo unspecified) | -24% | 3 | · | · | 3.2µM* | -15%
CCOC(=O)c1c(C)[nH]c(CCC(=O)Nc2ccccc2OCC)c1C | -21% | ? | · | · | 4% | 0%
COc1ccc(S(=O)(=O)Nc2ccc3c(c2)OCO3)cc1 | · | -10 | -5% | -19% | 3% | -19%
Cc1cc2nc3c(=O)[nH]c(=O)[nH]c3nc2c([N+](=O)[O-])c1N | -11% | 77 | 5µM* | -15% | -27% | -7%
CCN(c1ccc(OC)cc1)c1ncnc2nc[nH]c12 | 0% | -88* | -4% | -1% | -9% | 0%
COCCN(C)C(=O)c1cnn(-c2ncc3c(n2)-c2ccccc2CC3)c1C | 23% | · | · | · | · | ·
Cc1ccc(S(=O)(=O)NCCC(=O)Oc2ccc3ccc(=O)oc3c2)cc1 | 17% | 12 | -1% | -8% | 16µM* | 6%
COc1ccc(N2Cc3cccc(C(=O)Nc4ccc(F)cc4)c3C2=O)cc1 | -22% | ? | · | · | 5% | -2%
Cn1ncc(Cl)c1C(=O)N1CCN(c2ccccc2)CC1 | -5% | -8 | -5% | 11% | 11% | -21%
S=C(NCCCc1ccccc1)NCc1ccccc1 | 28% | -83* | · | 0% | 4% | 2%
O=C(COC(=O)CCC(=O)c1ccc(Cl)cc1)NCc1ccco1 | 4% | 12 | -5% | -17% | 18µM* | -2%
Cc1cccc(NC(=O)NCc2ccc3[nH]c(C)cc3c2)c1 | 30% | 6 | -8% | -7% | 0% | -1%
CCCN(C(=O)Cn1nc(Cc2ccncc2)c2ccccc2c1=O)c1ccccc1C | 2% | -62* | · | · | -12% | 1%
Cc1nn(CC(=O)NC2C(=O)N3C(C(=O)O)=C(CSc4nnnn4C)CSC23)cc1Br (stereo unspecified) | -13% | 2 | ? | 0% | 20µM* | -1%
Clc1ccc2c(c1)-c1[nH]ncc1CS2 | -14% | -61* | -27% | 2% | ? | -7%
COc1ccc2[nH]cc(CCNc3ncncc3-c3ccccc3C(F)(F)F)c2c1 | -20% | · | -2% | · | · | ·
NC(=O)c1cc(N2C(=O)C=CC2=O)ccc1Cl | 12% | · | -10% | -4% | 0.4µM* | ?
Cc1cc(N2CCCC2)nc2ccc(NC(=S)NCCCOC(C)C)cc12 | -19% | ? | -5% | -10% | 20µM* | 10%
CCc1c(C)nc2ncnn2c1N1CCCC(C(=O)NCCc2ccc(OC)cc2)C1 (stereo unspecified) | ? | -68* | 0% | 5% | -1% | 1%
CCc1ccc2oc(C(=O)Nc3cccc(Cl)c3C)cc(=O)c2c1 | 2% | -5 | · | · | -2% | -6%
Cn1ccc(-c2ccccc2)n1 | 24% | -26 | 3% | -8% | -7% | 0%
SMILES | FMDV inh | HCMV antiviral | Giardia FBPA inh | RE007 growth inh | Sm TGR block | TbPYK inhibitor
O=C(NCCc1ccccc1F)c1ccc2c(c1)OCCO2 | 2.8µM* | -99* | -3% | -9% | -10% | -19%
O=C(Nc1ccc(SC(F)F)cc1)c1ccc2c(=O)n3c(nc2c1)CCC3 | ? | -70* | · | -22% | 0% | 1%
CCOC(=O)c1c(NC(=O)CSc2cn(CCNC(=O)c3c(F)cccc3F)c3ccccc23)sc2c1CCC2 | -16% | -6 | · | · | 0% | -1%
Cc1c(Cl)c(C(F)F)nn1CC(=O)NC1C(=O)N2C(C(=O)O)=C(CSc3nnnn3C)CSC12 (stereo unspecified) | 3% | ? | -20% | -8% | 4µM* | -7%
O=C(CSc1nc2ccccc2n1CCc1ccccc1)N1CCOCC1 | -3% | -68* | -1% | -6% | 1% | 1%
COc1ccc(N2C(=O)C(Cl)=C(Nc3ccccc3O)C2=O)cc1 | 59% | -19 | -16% | -9% | 40µM* | -13%
COc1ccc(OC)c(-n2cnc3cc(C(=O)NCCc4ccccc4)ccc32)c1 | 32% | 22 | · | · | 8% | 0%
CCOC(=O)Cc1ccc(NC(=O)N2CC(CC)Oc3ccccc32)cc1 (stereo unspecified) | -20% | 48 | · | · | -4% | -5%
C=CCn1c(SCC(=O)NCCOC)nc2scc(-c3ccco3)c2c1=O | -30% | -2 | -5% | -1% | 18µM* | -9%
CN(CCc1ccccn1)C(=O)CC1C(=O)NCCN1Cc1ccc(-c2ccccc2)cc1 (stereo unspecified) | 5% | 27 | -26% | ? | 0% | 2%
CCn1cc(C(=O)NCCc2ccc(OC)c(OC)c2)c(=O)c2cc(S(=O)(=O)N3CCCCCC3)ccc21 | -21% | 16 | · | · | 9% | 8%
Cc1cc(SCc2ccc(C(F)(F)F)cc2)nc(=O)[nH]1 | 9% | + | · | -10% | 1% | -1%
Cc1cc(-c2nn(-c3ccccc3F)cc2CNCCc2cnc[nH]2)c(C)s1 | -20% | 11 | -7% | 16% | -11% | 2%
COc1ccccc1CNC(=O)CCc1c(C)nc2c(c(C)nn2-c2ccc(C)c(C)c2)c1C | 4% | -4 | · | · | 1% | 0%
Cc1nn(CC(=O)O)c(C)c1C | ? | -90* | 8% | -3% | 0% | -11%
CCOc1cc(C=C2C(=O)NC(=O)NC2=O)ccc1OS(=O)(=O)c1ccccc1 | -16% | · | ? | 5% | 22µM* | ?
COc1ccc(C(C(=O)NC2CCCCC2)N(C(=O)CCl)c2ccc(OC)cc2)cc1 (stereo unspecified) | 8.9µM* | · | -4% | 7% | -22% | -4%

Screens (PubChem BioAssay)
